# Data published in PubChem BioAssay (NCI).
# Compounds without any hit were thinned out: in the full panel of roughly 79,000, 15% have a hit. Unmarked numbers belong to inactive results. No stated cut-off is given here; in the data, active means growth inhibition above about 70%; inactive means the rest.
# Assay: NCI Yeast Anticancer Drug Screen. Data for the mec2-1 strain (AID 157)
# Conditions: S. cerevisiae mec2-1 strain, at 5.0 µM (retest, dose inferred, filed as 0.5), stronger effect = higher value
# Summary of the method: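 Mutant yeast (mec2-1) grown with compound; growth inhibition relative to vehicle control reported.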
row,SMILES,growth inhibition [%]
1,CC(CN(C)C)C(=O)/C=C/c1c(Cl)cccc1Cl (stereo not drawn),8
2,COc1ccc(C(=O)c2cc(Br)ccc2O)cc1,-6
3,COc1cccc(OC)c1C(=O)/C=C/c1ccccc1,-1
4,S=C(Nc1ccc(Cl)c(Cl)c1)SC1CCCCC1,11
5,Cc1sc(N=Nc2c(O)[nH]c3ccccc23)nc1-c1ccccc1,16
6,O=C(NC(c1ccccc1)N1CCOCC1)c1ccccc1 (stereo not drawn),-7
7,Cc1nc2ccc3c(ccc4nc(C)c(N=Nc5ccc(C(=N)N)cc5)c(O)c43)c2c(O)c1N=Nc1ccc(C(=N)N)cc1,0
8,CN(C)CCNC(=O)C(c1ccccc1)c1ccccc1,2
9,CCOc1ccc(C(=O)CCN2CCOCC2)cc1,14
10,O=S(Nc1ccccc1Br)c1ccccc1 (stereo not drawn),-2
11,CSC(=S)N/N=C(\C)c1ccc[nH]1,0
12,Cc1ccc(Cl)cc1NN,5
13,C[C@]12CC[C@H](O)C[C@@H]1CC[C@@H]1[C@@H]2CC[C@]2(C)[C@@H](c3cc(C(F)(F)F)n[nH]3)CC[C@@H]12,3
14,CCCOC(=O)C(S)C(S)C(=O)OCCC (stereo not drawn),2
15,CCC(C)(C)c1cc(Br)c(NS(=O)(=O)c2ccc(NC(C)=O)cc2)c(Br)c1,13
16,Cn1c2c(c3nc(N)nc(N)c3c1=O)CCc1ccccc1-2,0
17,Cc1ccc(C(O)CCN2CCOCC2)c(C)c1 (stereo not drawn),30
18,COC(=O)CCCC(=O)NC1=C(Nc2ccccc2)C(=O)c2ccccc2C1=O,15
